# From the supplement of paper PMC10849652
# The full data set covers some 7,900 targets. This sample favours those with a hit. About 0.6% of all pairs of compound and target were hits. Values without a mark were called inactive.
# Compound: CC(=O)c1cnc2ccc(-c3cc(Cl)c(O)c(Cl)c3)nc2c1N[C@H]1CC[C@H](CN(C)C)CC1
# Test: log2 fold change, soluble protein after heating vs DMSO (PISA); higher = thermal stabilisation; K562 cells, 10 uM, 30 min; active = over 0.2 and 3.5 SD of the protein, either way, in both replicates (recomputed)
# Method in brief: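 Aliquots of K562 cells (2×10^6 cells/mL) treated with 10 μM compound for 30 min were heated for 3 min over 48°C-58°C. After pooling and extraction in PBS with 0.5% NP-40 at 4°C, soluble protein from a 21,000xg, 90 min spin was quantified by TMTpro 16plex LC-MS/MS with channel sums equalised. Thermal stability is expressed against control samples, from duplicates, as a log2 fold change.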
# Chain of UniProt Q08170 (Q08170 whole entry, looked up): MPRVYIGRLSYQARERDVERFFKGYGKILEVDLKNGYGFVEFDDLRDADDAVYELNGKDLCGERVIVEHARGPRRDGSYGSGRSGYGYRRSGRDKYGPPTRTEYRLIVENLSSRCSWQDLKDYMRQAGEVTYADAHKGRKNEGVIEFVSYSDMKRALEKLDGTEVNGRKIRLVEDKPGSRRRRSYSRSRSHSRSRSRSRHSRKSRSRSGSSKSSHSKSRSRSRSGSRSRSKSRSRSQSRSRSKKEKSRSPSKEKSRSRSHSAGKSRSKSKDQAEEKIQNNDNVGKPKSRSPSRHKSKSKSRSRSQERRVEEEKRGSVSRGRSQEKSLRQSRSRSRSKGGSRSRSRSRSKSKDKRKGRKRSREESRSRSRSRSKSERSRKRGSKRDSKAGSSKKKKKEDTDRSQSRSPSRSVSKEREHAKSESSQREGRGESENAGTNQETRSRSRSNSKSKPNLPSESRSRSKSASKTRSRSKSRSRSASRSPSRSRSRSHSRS
# Chain of UniProt A6NHR9 (A6NHR9 whole entry, looked up): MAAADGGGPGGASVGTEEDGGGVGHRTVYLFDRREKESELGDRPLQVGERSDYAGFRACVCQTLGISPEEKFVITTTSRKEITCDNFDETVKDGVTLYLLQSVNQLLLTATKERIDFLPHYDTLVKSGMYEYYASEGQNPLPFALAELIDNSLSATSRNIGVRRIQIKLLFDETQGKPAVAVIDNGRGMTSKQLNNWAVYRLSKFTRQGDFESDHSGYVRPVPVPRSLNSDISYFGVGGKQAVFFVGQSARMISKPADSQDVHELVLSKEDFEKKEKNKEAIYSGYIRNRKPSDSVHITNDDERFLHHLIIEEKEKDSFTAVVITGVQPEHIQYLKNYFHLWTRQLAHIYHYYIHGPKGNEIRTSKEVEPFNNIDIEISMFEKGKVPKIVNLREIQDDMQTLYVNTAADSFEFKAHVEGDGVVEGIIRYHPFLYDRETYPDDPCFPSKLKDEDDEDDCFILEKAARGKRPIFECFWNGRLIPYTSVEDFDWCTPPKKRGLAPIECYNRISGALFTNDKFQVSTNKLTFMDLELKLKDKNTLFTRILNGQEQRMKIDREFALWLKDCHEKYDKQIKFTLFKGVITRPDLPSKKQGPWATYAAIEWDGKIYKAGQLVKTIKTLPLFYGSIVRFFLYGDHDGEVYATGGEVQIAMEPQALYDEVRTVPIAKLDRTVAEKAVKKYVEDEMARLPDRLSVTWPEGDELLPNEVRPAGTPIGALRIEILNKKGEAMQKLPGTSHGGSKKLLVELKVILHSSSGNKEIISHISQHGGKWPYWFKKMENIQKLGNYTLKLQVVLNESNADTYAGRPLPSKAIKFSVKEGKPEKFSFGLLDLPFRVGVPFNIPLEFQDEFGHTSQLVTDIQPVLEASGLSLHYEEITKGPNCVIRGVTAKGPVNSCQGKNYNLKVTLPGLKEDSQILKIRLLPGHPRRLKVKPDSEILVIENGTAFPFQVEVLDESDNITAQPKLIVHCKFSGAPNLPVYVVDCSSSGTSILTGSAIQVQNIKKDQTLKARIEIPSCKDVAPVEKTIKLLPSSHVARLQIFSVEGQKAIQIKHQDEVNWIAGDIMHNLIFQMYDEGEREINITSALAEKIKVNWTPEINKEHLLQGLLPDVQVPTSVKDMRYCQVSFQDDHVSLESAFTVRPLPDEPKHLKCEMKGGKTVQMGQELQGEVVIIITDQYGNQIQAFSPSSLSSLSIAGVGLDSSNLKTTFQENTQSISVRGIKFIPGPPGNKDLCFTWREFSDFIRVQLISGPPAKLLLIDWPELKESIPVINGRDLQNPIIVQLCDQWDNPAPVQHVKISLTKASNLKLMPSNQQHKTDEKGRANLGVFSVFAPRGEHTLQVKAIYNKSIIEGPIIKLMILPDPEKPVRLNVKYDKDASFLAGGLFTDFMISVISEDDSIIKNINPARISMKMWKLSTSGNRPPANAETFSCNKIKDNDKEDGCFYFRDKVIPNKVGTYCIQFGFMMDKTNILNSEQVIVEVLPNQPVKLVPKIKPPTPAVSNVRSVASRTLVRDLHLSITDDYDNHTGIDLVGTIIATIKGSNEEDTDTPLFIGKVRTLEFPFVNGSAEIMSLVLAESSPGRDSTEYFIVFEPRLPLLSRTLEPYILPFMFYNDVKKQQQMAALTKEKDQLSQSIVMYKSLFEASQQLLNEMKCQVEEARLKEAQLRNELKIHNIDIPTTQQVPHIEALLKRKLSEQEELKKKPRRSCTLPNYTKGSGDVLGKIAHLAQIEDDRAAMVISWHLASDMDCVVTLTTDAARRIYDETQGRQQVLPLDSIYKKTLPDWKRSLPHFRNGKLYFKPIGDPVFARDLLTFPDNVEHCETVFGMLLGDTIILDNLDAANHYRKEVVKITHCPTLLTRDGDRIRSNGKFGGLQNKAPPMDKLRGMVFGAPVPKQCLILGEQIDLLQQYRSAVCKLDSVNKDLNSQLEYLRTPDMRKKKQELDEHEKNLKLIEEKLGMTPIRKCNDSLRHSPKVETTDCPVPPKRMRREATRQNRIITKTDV
# Chain of UniProt Q969Z0 (Q969Z0 whole entry, looked up): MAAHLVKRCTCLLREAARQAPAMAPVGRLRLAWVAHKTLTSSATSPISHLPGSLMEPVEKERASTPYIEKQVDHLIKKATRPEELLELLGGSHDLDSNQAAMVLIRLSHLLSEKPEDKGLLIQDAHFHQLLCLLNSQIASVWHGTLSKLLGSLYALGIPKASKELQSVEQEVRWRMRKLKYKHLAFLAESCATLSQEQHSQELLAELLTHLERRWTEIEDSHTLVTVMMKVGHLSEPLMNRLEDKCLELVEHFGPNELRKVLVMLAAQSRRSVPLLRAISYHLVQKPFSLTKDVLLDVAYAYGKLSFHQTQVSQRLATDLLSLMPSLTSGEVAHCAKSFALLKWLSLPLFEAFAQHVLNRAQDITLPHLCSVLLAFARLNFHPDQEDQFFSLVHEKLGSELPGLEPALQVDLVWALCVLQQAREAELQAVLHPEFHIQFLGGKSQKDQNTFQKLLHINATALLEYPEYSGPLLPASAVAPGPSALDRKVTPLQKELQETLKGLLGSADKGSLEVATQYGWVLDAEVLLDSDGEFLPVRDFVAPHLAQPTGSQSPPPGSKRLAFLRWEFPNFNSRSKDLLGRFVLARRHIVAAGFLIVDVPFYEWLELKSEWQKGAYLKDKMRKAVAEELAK
# Chain of UniProt Q13247 (Q13247 whole entry, looked up): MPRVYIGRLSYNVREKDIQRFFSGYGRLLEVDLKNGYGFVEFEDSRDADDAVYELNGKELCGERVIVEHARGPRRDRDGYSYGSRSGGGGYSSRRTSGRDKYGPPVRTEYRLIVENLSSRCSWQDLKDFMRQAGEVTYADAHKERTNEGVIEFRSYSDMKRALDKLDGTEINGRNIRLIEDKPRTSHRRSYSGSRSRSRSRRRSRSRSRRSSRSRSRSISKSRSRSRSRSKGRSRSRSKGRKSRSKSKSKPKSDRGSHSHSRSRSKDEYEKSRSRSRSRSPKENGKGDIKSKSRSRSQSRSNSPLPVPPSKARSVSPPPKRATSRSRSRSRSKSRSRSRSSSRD
# Chain of UniProt Q9Y5J6 (Q9Y5J6 whole entry, looked up): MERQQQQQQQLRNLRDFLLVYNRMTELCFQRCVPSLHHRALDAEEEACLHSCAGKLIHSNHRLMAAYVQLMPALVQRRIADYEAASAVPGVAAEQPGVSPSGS
# Chain of UniProt Q15582 (Q15582 whole entry, looked up): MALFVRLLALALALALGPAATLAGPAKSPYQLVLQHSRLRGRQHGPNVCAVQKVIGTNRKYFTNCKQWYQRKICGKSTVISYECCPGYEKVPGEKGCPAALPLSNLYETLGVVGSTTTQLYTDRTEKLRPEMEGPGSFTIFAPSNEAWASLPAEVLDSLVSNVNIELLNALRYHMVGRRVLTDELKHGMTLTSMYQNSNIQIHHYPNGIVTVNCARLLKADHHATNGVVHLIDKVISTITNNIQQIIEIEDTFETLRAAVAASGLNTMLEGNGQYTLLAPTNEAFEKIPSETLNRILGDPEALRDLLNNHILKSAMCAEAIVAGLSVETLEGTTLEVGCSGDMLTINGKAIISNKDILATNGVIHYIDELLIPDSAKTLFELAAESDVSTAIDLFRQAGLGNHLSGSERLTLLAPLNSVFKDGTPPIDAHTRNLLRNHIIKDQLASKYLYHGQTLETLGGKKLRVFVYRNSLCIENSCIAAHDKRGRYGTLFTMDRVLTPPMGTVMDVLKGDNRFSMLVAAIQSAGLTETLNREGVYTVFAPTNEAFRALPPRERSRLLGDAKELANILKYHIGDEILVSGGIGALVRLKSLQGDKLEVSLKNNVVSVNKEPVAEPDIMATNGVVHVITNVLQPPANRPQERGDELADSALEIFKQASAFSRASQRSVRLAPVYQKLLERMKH
# Chain of UniProt Q6P1M0 (Q6P1M0 whole entry, looked up): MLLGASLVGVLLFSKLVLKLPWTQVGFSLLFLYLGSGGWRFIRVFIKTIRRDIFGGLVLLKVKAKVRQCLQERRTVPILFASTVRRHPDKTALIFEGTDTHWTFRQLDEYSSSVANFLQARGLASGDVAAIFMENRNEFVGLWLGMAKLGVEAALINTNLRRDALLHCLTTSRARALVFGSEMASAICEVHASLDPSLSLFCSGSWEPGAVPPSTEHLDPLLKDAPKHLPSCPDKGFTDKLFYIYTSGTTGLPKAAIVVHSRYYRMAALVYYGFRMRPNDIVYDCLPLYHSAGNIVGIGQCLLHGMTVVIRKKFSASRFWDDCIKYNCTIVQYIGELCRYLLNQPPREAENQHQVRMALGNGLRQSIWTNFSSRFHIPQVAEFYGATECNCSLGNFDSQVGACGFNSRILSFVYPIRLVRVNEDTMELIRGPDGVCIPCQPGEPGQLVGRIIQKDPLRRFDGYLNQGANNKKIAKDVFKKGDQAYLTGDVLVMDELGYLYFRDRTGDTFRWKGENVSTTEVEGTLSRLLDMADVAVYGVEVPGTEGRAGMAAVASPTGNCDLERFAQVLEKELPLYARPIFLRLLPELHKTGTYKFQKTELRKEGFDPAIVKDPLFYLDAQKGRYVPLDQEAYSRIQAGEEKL
# Chain of UniProt Q9Y5L4 (Q9Y5L4 whole entry, looked up): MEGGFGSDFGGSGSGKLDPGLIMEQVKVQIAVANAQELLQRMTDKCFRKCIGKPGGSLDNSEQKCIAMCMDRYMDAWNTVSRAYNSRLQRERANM
row,Target,log2 fold change
1,STK38 (UniProt Q15208),-0.308 (active)
2,TBC1D24 (UniProt Q9ULP9),-0.415 (active)
3,SMARCA4 (UniProt P51532),-0.056
4,TAOK3 (UniProt Q9H2K8),-0.48 (active)
5,SP100 isoform 4 (UniProt P23497),0.074
6,SLC35B4 (UniProt Q969S0),0.184
7,TBRG4 (UniProt Q969Z0),-0.188
8,TIMM10B (UniProt Q9Y5J6),-0.231
9,SMIM20 isoform 2 (UniProt Q8N5G0),-0.023
10,SPTBN4 (UniProt Q9H254),-0.06
11,TGFBI (UniProt Q15582),0.045
12,STARD3NL (UniProt O95772),-0.216
13,TJP1 (UniProt Q07157),-0.443 (active)
14,TANGO6 (UniProt Q9C0B7),0.052
15,TANK (UniProt Q92844),-0.181
16,SRC isoform 2 (UniProt P12931),-0.251
17,SUOX (UniProt P51687),0.003
18,SNRNP40 (UniProt Q96DI7),0.068
19,SNX11 (UniProt Q9Y5W9),-0.062

row,Target,log2 fold change
1,TIMM13 (UniProt Q9Y5L4),0.01
2,TATDN2 (UniProt Q93075),-0.402 (active)
3,SRSF9 (UniProt Q13242),-0.13
4,SLC35F6 (UniProt Q8N357),-0.016
5,SMCHD1 (UniProt A6NHR9),-0.344
6,SP3 (UniProt Q02447),-0.007
7,TBC1D20 isoform 3 (UniProt Q96BZ9),-0.124
8,SYK (UniProt P43405),-0.277
9,TIMM29 (UniProt Q9BSF4),-0.014
10,SMARCE1 (UniProt Q969G3),-0.006
11,SRSF6 (UniProt Q13247),-0.167
12,SRSF4 (UniProt Q08170),-0.261
13,SULT1A1 (UniProt P50225),-0.099
14,SLC27A4 (UniProt Q6P1M0),-0.034
15,SSB (UniProt P05455),-0.209
16,TLK2 isoform 2 (UniProt Q86UE8),-0.144
17,TMBIM1 (UniProt Q969X1),-0.126
18,STK11IP (UniProt Q8N1F8),-0.02
